SW480 rerep – inducers of DNA re-replication in SW480 colon cancer cells. Potency, µM (top dose mostly 46.1 µM), for the others: top-dose re-replication activation, actives largely listed as activators. SW480 DNA re-replication, Hoechst DNA content imaging, 48 h. hit rate 1.8% among 340,000. AID 624297; further: % of control where 0% means no effect; nearly all actives have a fitted effect of over 55% in size
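Per well, 250 cells were exposed to pinned compound for 48 hr. Nuclear DNA was visualised with Hoechst (40 min, 37 C) and total object intensity recorded by fluorescence scanning.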
KB-V1 cytotox – KB-V1 MDR subline cytotoxicity | KB-V1 MDR cells viability, CellTiter-Glo, 72 h | Potency, µM (top dose mostly 46.1 µM), hits mostly cytotoxic | hit rate 3.4% among 400,000 | AID 1347076; further: on the % scale 0 is the no-effect control and ±100 the full control effect; nearly all actives have a fitted effect of over 60% in size
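qHTS viability screen in drug-selected KB-V1 MDR cells: 72 h compound treatment at 37 degrees C, ATP luminescence end point.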
HT1080NT lethal – kills 2HG-producing HT-1080-NT fibrosarcoma cells; HT-1080-NT fibrosarcoma viability, CellTiter-Glo ATP luminescence, 48 h; hit rate 1.6% among 360,000; Potency, µM (series often up to 46.1 µM), for the others: top-dose activity, negative = less viability, usual class: cytotoxic;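 further: NT is the 2HG producing partner of a matched IDH1 knockdown line; 0% = DMSO-treated cells and -100% = media-only wells without cells; nearly all actives have a fitted effect of over 55% in size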
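Read-out is CellTiter-Glo luminescence after 10 minutes at room temperature, following 48 hours' compound treatment of HT-1080-NT cells (750 cells/well, RPMI, 5% FBS, 37 degrees C).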
KB-3-1 cytotox – KB-3-1 parental cell cytotoxicity | hit rate 1.4% among 400,000 | Potency, µM (titrated, usually from 46.1 µM), actives largely listed as cytotoxic | KB-3-1 viability, CellTiter-Glo ATP luminescence, 72 h; further: on the % scale 0 is the no-effect control and ±100 the full control effect; nearly all actives have a fitted effect of over 60% in size
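Screening of KB-3-1 cells (DMEM, 10% FBS, phenol-red free) ran from lowest to highest compound concentration; after 72 h at 37 °C viability was read luminescently and curves fitted.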
MCF10A rerep – inducers of DNA re-replication in MCF 10A breast cells; Potency, µM (doses to about 46.1 µM), inactives show at the highest dose activity, positive = re-replication, usual class: activators; MCF 10A DNA re-replication, Hoechst nuclear intensity, 48 h; hit rate 2.9% among 350,000; further: % of control where 0% means no effect; nearly all actives have a fitted effect of over 50% in size
HT1080 IDH1KD tx – toxicity to HT-1080 IDH1 knockdown cells (counter line). hit rate 2% among 360,000. AID 686971. HT-1080 IDH1 knockdown viability, ATP luminescence, 48 h. Potency, µM (series often up to 46.1 µM), for the others: at the highest dose activity, negative = toxicity, usual class: cytotoxic;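 further: 0% = DMSO wells and -100% = cell-free medium wells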
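CellTiter-Glo luminescence after 48 h compound exposure at 37 degrees C of IDH1-knockdown HT-1080 cells in 5% FBS RPMI. %Activity scaled between DMSO wells and cell-free media wells, with curves fitted and assigned curve classes.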
The depositor's hits bear a star; i = inactive; ? = inconclusive; · = no result shown. Sampled rows, rich in hits. Any-hit rate of the full collection: about 8%. The call rests on the fitted dose curve; in most records, active means well fitted curve in the direction sought with a large enough effect; inconclusive means small, poorly fitted or top-dose-only effect, or another doubt; inactive means no such curve, though single readings can be large; an effect the other way counts as inactive or inconclusive. Potency means the concentration at half of the fitted maximal effect.

SMILES | SW480 rerep | KB-V1 cytotox | HT1080NT lethal | KB-3-1 cytotox | MCF10A rerep | HT1080 IDH1KD tx
CC1(C)CC[C@]2(CO)CC[C@]3(C)C(=CCC4[C@@]5(C)CC[C@H](O)[C@@](C)(CO)C5CC[C@]43C)[C@@H]2C1 (some centres not stated) | 7.3% | i | 5.0% | i | 10.3µM* | 10.5%
Cc1cnc(NC(=O)c2ccc(F)c(S(=O)(=O)N3CCOCC3)c2)s1 | -4.3% | 18.4µM* | 11.4% | i | -1.0% | 3.8%
Cc1cc(C)nc(Nc2ccccc2F)n1 | 23.1µM* | i | 13.8% | i | 5.1% | 14.7%
Cc1ccc(C)c(COC(=O)c2cccc(S(=O)(=O)N3CCCC3)c2)c1 | 22.2% | ? | -4.8% | i | 16.6% | -10.1%
Cc1cccc(CSc2ccc3nnc(CCNS(=O)(=O)c4ccccc4)n3n2)c1 | · | i | · | i | · | ·
C=CCSC1=C(C#N)C(c2ccccc2Cl)C(C(=O)c2cccs2)C(O)(C(F)(F)F)N1 (configuration not stated) | 4.0% | 16.4µM* | -10.6% | ? | ? | -16.3%
Nc1nc(Nc2cccc(C(F)(F)F)c2)nc(C(F)(F)F)n1 | 10.0% | i | ? | i | 8.0% | ?
Cc1ccc(S(=O)(=O)Nc2ccc(O)c3ncccc23)cc1 | 18.6% | ? | ? | i | -13.5% | 13µM*
COc1ccc(NC(=O)c2ccccc2-c2ccccc2)c(C)c1 | 2.6% | i | 5.8% | i | -4.0% | 4.1%
Cc1ccc2[nH]c(=O)c(C3C(C#N)=C(N)Oc4c3ccc3cccnc43)cc2c1 (configuration not stated) | ? | 2.59µM* | -26.7% | 16.4µM* | ? | ?
COCCCNC(=S)NC(=O)c1ccc(C)cc1 | -8.3% | 18.4µM* | 0.0% | i | 4.9% | 14.1%
CC1Cc2ccccc2N1c1ncnc2c1nnn2Cc1ccccc1Cl (configuration not stated) | -0.6% | i | -2.9% | i | 0.1% | 2.2%
COc1cc(Br)ccc1C1C(C(=O)Nc2ccc(C)cc2C)=C(C)Nc2nnnn21 (configuration not stated) | · | i | · | i | · | ·
CCOC(=O)C(C(C)=O)c1c(Br)c(O)c(O)c2c(C(=O)c3ccc(C)cc3)coc12 (configuration not stated) | ? | 20.6µM* | 8.91µM* | i | ? | 8.91µM*
CCN(CC)CCNC(=O)CCc1c(C)nc2c(c(C)nn2-c2ccc(C)cc2)c1C | ? | i | 18.4µM* | ? | ? | ?
CCOC(=O)Cn1c(=O)cc(-c2ccccc2)c2c(C)nn(C)c21 | · | i | · | i | · | ·
COc1ccc(S(=O)(=O)N2CCN(C3Cc4ccccc4C3)CC2)cc1 | -32.4% | 20.6µM* | -4.2% | i | -8.4% | 7.8%
N/C(=N\S(=O)(=O)c1cccs1)c1ccccc1 | -1.6% | i | -2.0% | i | -1.1% | -3.9%
Cc1ccc2onc(CC(=O)N3CCN(c4cccc(Cl)c4)CC3)c2c1 | · | i | · | i | · | ·
Nc1cc2nn(-c3ccccc3)nc2cc1Cl | ? | ? | -5.2% | i | 18.4µM* | 1.4%
COCCNc1nc2cc(-c3ccccc3OC)sc2c(=O)n1C | · | ? | 1.3% | i | · | -16.5%
COc1ccc(C(=O)/C=C\c2ccc(NC(=O)c3cccs3)cc2)cc1 | 18.4µM* | ? | ? | ? | ? | ?
COc1ccc(OC)c(-c2csc(NC(=O)Cn3[nH]c(=O)c4ccccc4c3=O)n2)c1 | 8.2µM* | i | ? | i | ? | 20.6µM*
Nc1ccc(/C=C/c2ccnc3ccccc23)cc1 | · | i | · | i | · | ·
Cc1c(C(=O)NNC(=O)c2csc(N3CCOCC3)n2)oc2ccccc12 | 0.9% | i | -18.0% | i | 14.6µM* | -11.9%
SMILES | SW480 rerep | KB-V1 cytotox | HT1080NT lethal | KB-3-1 cytotox | MCF10A rerep | HT1080 IDH1KD tx
CC(=O)N1N=C(c2ccco2)CC1c1cccs1 (configuration not stated) | -2.4% | i | 0.0% | i | -3.1% | 7.8%
CCc1nnc(NC(=O)c2ccc(S(=O)(=O)N(CC(C)C)CC(C)C)cc2)o1 | 17.8% | ? | ? | ? | 8.91µM* | ?
CSCCC(NC(=O)C1CCC(C)CC1)C(=O)Nc1ccc(NC(C)=O)cc1 (configuration not stated) | -7.2% | i | 10.8% | i | 1.0% | 12.6%
O=C(c1cccs1)N1CCCc2cc(NS(=O)(=O)c3ccc(F)cc3)ccc21 | · | i | · | i | · | ·
CCOC(=O)c1ccccc1NC(=O)N1CCN(Cc2cc(=O)n3nc(-c4ccccc4)sc3n2)CC1 | · | ? | · | i | · | ·
CN1CCN(Cc2nnc(-c3ccccc3)o2)CC1 | -18.5% | i | 8.9% | i | -0.5% | 11.9%
O=C(CCl)N1CCN(S(=O)(=O)c2ccc3ccccc3c2)CC1 | ? | ? | ? | ? | 14.6µM* | ?
O=C(N1CCN(c2cccc(Cl)c2)CC1)C1(c2cccs2)CCOCC1 | -189.3% | 4.61µM* | 1.7% | ? | 8.2% | -0.3%
CC(C)NC(=S)Nc1ccc2cn[nH]c2c1 | -10.2% | i | 1.8% | i | 2.1% | 3.6%
C/C(CCN1CCCCc2nc(C)c(C)cc21)=N\O[C@@H](C)CN1CCCCc2nc(C)c(C)cc21 | ? | · | · | · | 23.1µM* | ·
CCn1ccc2c(OCC(=O)NCc3ccc(C)cc3)cccc2c1=O | · | ? | · | i | · | ·
COc1ccc(-n2nc(C(=O)NCC(=O)N3CCN(c4cccc(Cl)c4)CC3)c3ccccc3c2=O)c(OC)c1 | 5.6% | 11.6µM* | -9.9% | i | 10.9% | -10.9%
O=C(NN=C1CCCC1)c1n[nH]c2c1CCCC2 | ? | i | ? | i | ? | ?
O=Nc1ccc(/C=C/c2ccnc3ccccc23)cc1 | · | i | · | i | · | ·
O=C(/C=C\c1ccc(-c2ccccc2)o1)c1ccccc1 | 18.1% | i | -11.2% | i | 23.1µM* | -20.7%
COc1ccccc1-c1sc2cc3c(cc2c1C#CCO)OCO3 | -1.1% | i | ? | i | 20.6µM* | 5.2%
O=C(Nc1ccc(OC(F)(F)F)cc1)N1CCc2nc(NCc3cccc(Oc4ccccc4)c3)ncc2C1 | · | 13µM* | ? | ? | · | 23.1µM*

High-throughput results deposited in PubChem by National Center for Advancing Translational Sciences (NCATS).
